Results filed as inconclusive are left out. Calls of active or inactive are those of the source. The call rests on the fitted dose curve; in most records, active means well fitted cell-killing curve with a large enough effect; inconclusive means small, poorly fitted or top-dose-only effect, or effect the other way; inactive means flat fitted curve, though single readings scatter.
On the % scale 0 is the no-effect control and ±100 the full control effect.

This assay has as its system Tov-21-G. The assay is described as follows: Primary qHTS to identify gynecologic anti-cancer compounds using libraries of approved drugs and bioactive compounds (AID 1345084). Further: nearly all actives have a fitted effect of over 55% in size. The settings on record: Gynecologic cancer cell panel viability, ATPlite luminescence, 48 h; series mostly up to 57.5 µM; activity change, negative = cytotoxicity: at the top concentration. The gist of the method:
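Luminescence from the ATPlite ATP-monitoring reagent indicates viable cell number; lower signal means cytotoxicity. Cells received compound 16 h after seeding and were exposed for 48 h across five concentrations.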
A general note: qHTS replaces the single test concentration by a dilution series.
Take `COc1cccc([C@@]2(O)CCCC[C@@H]2CN(C)C)c1`: the “activity change, negative = cytotoxicity” value is -1.46% (inactive).
The same measure, in the same setting: to `C#C[C@]1(O)CC[C@H]2[C@@H]3CCC4=CC(=O)CC[C@]4(C)[C@H]3CC[C@@]21C` belongs -4% (inactive); to `COP(=S)(OC)Oc1ccc(S(=O)(=O)N(C)C)cc1`, -4.22% (inactive).
Regarding `C[N+]1(CCF)[C@@H]2CC[C@H]1CC(OC(=O)C(O)(c1ccccc1)c1ccccc1)C2` (stereo not given in full), the “activity change, negative = cytotoxicity” value is 4.92% (inactive).
Take `Nc1ccccc1`: the “activity change, negative = cytotoxicity” value was 4.54% (inactive).
As to `CN1C(=O)NC(=O)C(C)(C2=CCCCC2)C1=O` (stereo not given), the “activity change, negative = cytotoxicity” value is 1.72% (inactive).
The same measure, in the same setting: to `CCC1(CC)C(=O)C=CNC1=O` belongs -0.27% (inactive); to `O=c1oc2ccccc2c(O)c1Cc1c(O)c2ccccc2oc1=O`, 1.32% (inactive); to `COC(=O)[C@@H](N)CCCN/C(N)=N/[N+](=O)[O-]`, 3.18% (inactive).
The same measure, in the same setting: as for `Cc1ncsc1CCCl`, the figure is -0.86% (inactive); as for `COC(=O)C(Cl)C(=O)OC`, 1.52% (inactive); as for `CN(C)CCc1c[nH]c2cccc(OP(=O)(O)O)c12`, -2.11% [at 116 µM] (inactive).
As for `O=[N+]([O-])O[C@H]1CO[C@H]2[C@@H]1OC[C@H]2O[N+](=O)[O-]`, the “activity change, negative = cytotoxicity” value is -6.27% (inactive).
Same read-out and setting: as for `CC(C)NC(C)C`, the figure is -0.951% (inactive); as for `O=C1OC(c2ccc(O)c(S(=O)(=O)O)c2)(c2ccc(O)c(S(=O)(=O)O)c2)c2c(Br)c(Br)c(Br)c(Br)c21`, -0.021% (inactive).
For the compound `CCC1(c2ccccc2)C(=O)N(COC)C(=O)N(COC)C1=O`, the “activity change, negative = cytotoxicity” value is -1.29% (inactive).
As to `CCOC(=O)CC(SP(=S)(OC)OC)C(=O)OCC` (stereo not given), the Potency entry is “inactive”.
For the compound `CC(=O)OCC1=C(C(=O)O)N2C(=O)[C@@H](N)[C@H]2SC1`, the Potency result is “inactive”.
For `CC1(C)C(C=C(Cl)Cl)C1C(=O)OC(C#N)c1cccc(Oc2ccccc2)c1` (stereo not given), the “activity change, negative = cytotoxicity” value was 3.18% (inactive).
The same measure, in the same setting: as for `O=C(N/N=C/c1ccc([N+](=O)[O-])o1)c1cc([N+](=O)[O-])cc([N+](=O)[O-])c1O`, the figure is 6.31% (inactive).

(Values after PubChem BioAssay (NCATS).)
